The source of these data is PubChem BioAssay (NCI).

Values joined by “and” are separate entries in the source; they are usually repeats but may differ in a detail not shown here. Equal entries are not always repeated. This is part of a sample that, as a whole, favours compounds with a hit. Of some 83,000 tested, about 20% had one in any assay.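 Assay: single dose, 48 h. Readout: percent growth (0 = no net growth; negative = cell death). Active: <10.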 Unmarked numbers belong to inactive results. Active and inactive are the calls of the source.

The test system of the assay is HL-60(TB) leukemia. As to the kind of experiment: NCI-60 one-dose screen, 48 h (100 = growth as untreated, 0 = no growth, -100 = all killed). The note with it: 10 µM unless noted.
Consider `CC(C)(C)CC(C)(C)c1ccc(OCCOCC[N+](C)(C)CC(=O)[O-])cc1`, for which the growth was 96.1%. Regarding `COc1ccc(C(CC(=O)c2ccc3c(c2)OCO3)C(=O)O)cc1OC` (configuration not stated), the growth was 101% and 99.7%. With `COc1ccc2c(c1)sc1nc(-c3ccc(Br)cc3)cn12` the figure was 80.7%. `O=S(=O)(NCCNc1cc(-c2cn(-c3ccccc3)nc2-c2cccc(O)c2)ccn1)c1cccc(F)c1`: the growth was 27.4%. On to `Cc1[c-]onc1C.Cc1[c-]onc1C.[Ag].[Ag].[NH-]S(=O)(=O)c1ccc(N=Nc2cc(N=Nc3ccc(S([NH-])(=O)=O)cc3)c3c(NC(=O)C(Cl)Cl)cccc3c2OC(=O)C(Cl)Cl)cc1`, for which the growth was 38.1%. In the case of `CC(C)NCC(O)c1ccc(O)c(O)c1` (configuration not stated), the growth was 85.3% and 82.1% and 95.3%. Take `Cc1ccc(Cl)c(NS(=O)(=O)c2ccc(-c3cnc(C4CC4)o3)cc2)c1`: the growth is -22% (active). With `CC(C)N=c1cc2n(-c3ccc(Cl)cc3)c3ccccc3nc-2cc1Nc1ccc(Cl)cc1`, the growth was -6.14% (active) and -2.06% (active) and -36.3% (active). With `CN(C)CCCC1(c2ccc(F)cc2)OCc2cc(-c3cccc4[nH]ccc34)ccc21` (configuration not stated), the growth is 31.6%. For the compound `OCC(O)C(O)CC1SCCS1` (configuration not stated), the growth is 46%. In the case of `Cc1cc(CC(=O)O)n(C)c1C(=O)c1ccc(Cl)cc1`, the growth is 105%. As to `Cc1nc(NC(=O)NC2CCCCC2)sc1C(=O)NN`, the growth is 172%. The same measure for `O=C(Oc1cccc(OC(=O)c2ccccc2)c1)c1ccccc1`: 73% and 114%. With `Fc1ccc(CNc2c3ccccc3nc3ccccc23)c(F)c1` the figure was 58.3%.

Regarding `CC1(C)OC(=O)CC1=O`, the growth is 91.5%. With `NNC(=O)Nc1ccccc1` the figure was 102%; with `O=C(c1ccccc1)[C@H]1[C@@H]2CCCN2[C@]2(C(=O)Nc3ccc(F)cc32)[C@]12C(=O)Nc1ccccc12`, 68.3%. As to `Cc1ccc(NC2=CC(=O)C(=O)c3ccccc32)c(C)c1`, the growth was 38%. As for `O=[N+]([O-])c1ccc(S(=O)(=O)N2CCN(C3=NS(=O)(=O)c4ccccc4N3c3ccccc3)CC2)cc1`, the growth is 96.7%. On to `O=C(c1ccc(Cl)cc1Cl)N1CCOCC1`, for which the growth is 105%. As to `COc1ccc(C(=O)c2c(N)nc3n2CCCC3)cc1OC`, the growth was 94.1%.

For `Cc1oc2ncnc(Nc3ccccc3)c2c1C(=O)NCCO`, the growth is 64.9%. In the case of `C=CCSc1n[nH]c(-c2cccs2)n1`, the growth is 111%. In the case of `COc1ccc(CCn2cnn3c(=O)c4ccccc4nc3c2=O)cc1OC`, the growth is 92.4% and 103%. Consider `N#C/C(=N\Nc1ccc(Cl)cc1)C(=O)C1CC1`, for which the growth was 62.8%. Take `Cc1ccc(CNc2ccc(Cl)cc2NCc2ccc(C)c(O)c2)cc1O`: the growth was 8.41% (active).

As for `COc1cc(-c2cncn2-c2ccc(-c3nc4ccc(F)cc4s3)cc2)ccc1F`, the growth is 53.1%.
